From PubChem BioAssay (EPA / NIEHS)
Results filed as inconclusive are left out. Active and inactive are the calls of the source. The calls were made as follows, unless noted: active = hit-call score of the fitted dose curve at least 0.9, where 1 is the maximum; inactive = score below 0.9.

Legend:
[1] = ATG_TAL_CIS: Attagene CIS-FACTORIAL HepG2 Assay for human TAL Basal Promoter (AID 2282966); settings: HepG2 Attagene cis-factorial TAL promoter reporter; actives raise or lower the signal;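 also: background control endpoint measuring basal TAL promoter reporter mRNA not a specific factor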
Summary of the method: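 Background-control endpoint: basal TAL promoter reporter transcripts in transiently transfected HepG2, measured 24 h after dosing. Read-out by RT-PCR with fluorescent primer extension and capillary electrophoresis; gain or loss of signal fitted relative to DMSO.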

[2] = ATG_TGFb_CIS: Attagene CIS-FACTORIAL HepG2 Assay for human Transforming Growth Factor (TGF) (AID 2282967); settings: HepG2 Attagene CIS TGFb reporter, mRNA transcription; actives raise or lower the signal
Summary of the method: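 Cells were dosed for 24 hours, after which total RNA was reverse-transcribed and reporter sequences amplified, labeled and sized by capillary electrophoresis. Activity was fitted in both directions against DMSO.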

[3] = ATG_VDRE_CIS: Attagene CIS-FACTORIAL HepG2 Assay for human Vitamin D Receptor Element (VDRE) (AID 2282968); settings: HepG2 VDRE cis-reporter transcription, actives raise or lower the signal
Summary of the method: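 Transient MRTU transfection of HepG2, 24 h compound exposure. Readout: reporter transcripts via RT-PCR and capillary electrophoresis, fluorescence. Bidirectional fit vs DMSO.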

[4] = molecular target: Nuclear receptor subfamily 1 group I member 3 (Homo sapiens) (UniProt Q14994); assay: ATG_CAR_TRANS: Attagene TRANS-FACTORIAL HepG2 Assay for human Constitutive Androstane Receptor (CAR) (AID 2282969; active = hit-call score of the fitted dose curve at least 0.9, where 1 is the maximum;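 also: activators raise reporter mRNA above DMSO so AC50 marks induction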); settings: HepG2 Attagene TRANS-FACTORIAL CAR reporter
Summary of the method: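 Transiently transfected HepG2, multiplex TRANS reporters (CAR-Gal4 chimera driving GAL4-UAS reporter). 24 h dosing. Readout: reporter transcript by RT-PCR + capillary electrophoresis, fluorescence intensity; positive direction vs DMSO.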

[5] = molecular target: X-box-binding protein 1 (Homo sapiens) (UniProt P17861); assay: ATG_Xbp1_CIS: Attagene CIS-FACTORIAL HepG2 Assay for human X-box Binding Protein 1 (XBP1) (AID 2282972); settings: HepG2 XBP1 cis-element reporter, Attagene multiplex; actives raise or lower the signal
Summary of the method: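 Human hepatoma HepG2, cis-element reporter system, 24 h treatment; mRNA quantified by RT-PCR/CE fluorescence; fit relative to DMSO.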

[6] = ATG_M_19_TRANS: Attagene TRANS-FACTORIAL HepG2 Assay for M19 Transcription Factor (Internal Marker) (AID 2282974; active = hit-call score of the fitted dose curve at least 0.9, where 1 is the maximum); settings: HepG2 Attagene TRANS-FACTORIAL M19 internal marker reporter
Summary of the method: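 Using RT-PCR and capillary electrophoresis, reporter mRNA from transiently transfected human HepG2 cells was quantified following 24 h exposure; activity was fitted in the positive direction against DMSO.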

[7] = molecular target: Glucocorticoid receptor (Homo sapiens) (UniProt P04150); assay: ATG_GR_TRANS: Attagene TRANS-FACTORIAL HepG2 Assay for human Glucocorticoid Receptor (GR) (AID 2282978; active = hit-call score of the fitted dose curve at least 0.9, where 1 is the maximum;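 also: activators score as hits since higher reporter transcript over DMSO is fitted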); settings: HepG2 Attagene TRANS GR reporter, mRNA transcription
Summary of the method: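 Exogenous NR-GAL4 fusion activity was assessed through induced GAL4-UAS reporter transcripts in transfected human HepG2 cells, quantified after 24 h by RT-PCR and fluorescent capillary electrophoresis with DMSO as baseline.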

[8] = molecular target: Oxysterols receptor LXR-beta (Homo sapiens) (UniProt P55055); assay: ATG_LXRb_TRANS: Attagene TRANS-FACTORIAL HepG2 Assay for human Liver X Receptor beta (LXRb) (AID 2282981; active = hit-call score of the fitted dose curve at least 0.9, where 1 is the maximum); settings: HepG2 Attagene TRANS GAL4-LXRb reporter, mRNA
Summary of the method: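 Readout: fluorescent reporter mRNA fragments resolved by capillary electrophoresis after RT-PCR. System: transiently transfected human HepG2, exogenous LXRb-Gal4 chimera driving GAL4-UAS reporter, 24 h dosing. Activity fitted upward against DMSO baseline.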

[9] = molecular target: Transcriptional activator Myb (Homo sapiens) (UniProt P10242); assay: ATG_Myb_CIS: Attagene CIS-FACTORIAL HepG2 Assay for human Myeloblastosis (Myb) Proto-Oncogene Transcription Factor (AID 2282986); settings: HepG2 Attagene CIS-FACTORIAL Myb reporter transcription; actives raise or lower the signal
Summary of the method: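 In this HepG2 transient-transfection format, cis-regulated reporter mRNA is quantified 24 h post-dosing by RT-PCR with capillary electrophoresis, fitted bidirectionally to DMSO baseline.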

[10] = molecular target: Nuclear respiratory factor 1 (Homo sapiens) (UniProt Q16656); assay: ATG_NRF1_CIS: Attagene CIS-FACTORIAL HepG2 Assay for human Nuclear Respiratory Factor 1 (NRF1) Orphan Gene (AID 2282987); settings: HepG2 NRF1 cis-element reporter, Attagene multiplex; actives raise or lower the signal
Summary of the method: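 Using DMSO as baseline, gain- or loss-of-signal was fitted for reporter mRNA levels in HepG2 cells transiently transfected with cis-regulated reporter units. Samples were taken 24 h after dosing and read by RT-PCR with capillary electrophoresis.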

[11] = molecular target: Estrogen-related receptor gamma (Homo sapiens) (UniProt P62508); assay: ATG_ERRg_TRANS: Attagene TRANS-FACTORIAL HepG2 Assay for human Estrogen-Related Receptor gamma (ERRg) (AID 2282977; active = hit-call score of the fitted dose curve at least 0.9, where 1 is the maximum;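 also: hits increase reporter signal over DMSO so potencies reflect activators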); settings: HepG2 Attagene TRANS reporter, ERRg transactivation
Summary of the method: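 Exogenous NR-Gal4 chimera activity was assessed in HepG2 cells bearing transfected GAL4-UAS reporters. After 24 h dosing, total RNA underwent RT-PCR, fluorescent primer extension and HpaI digestion before capillary electrophoresis, with gain of signal scored against DMSO.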

[12] = ATG_M_06_TRANS: Attagene TRANS-FACTORIAL HepG2 Assay for M06 Transcription Factor (Internal Marker) (AID 2282983; active = hit-call score of the fitted dose curve at least 0.9, where 1 is the maximum); settings: HepG2 Attagene TRANS M06 internal marker reporter
Summary of the method: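 Background-control reporter readout: after 24 h chemical exposure of transiently transfected HepG2 (GAL4-UAS reporter units), mRNA quantified by RT-PCR with fluorescent labeling and capillary electrophoresis. Gain-of-signal fitting against DMSO baseline.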

[13] = ATG_M_32_TRANS: Attagene TRANS-FACTORIAL HepG2 Assay for M32 Transcription Factor (Internal Marker) (AID 2282984; active = hit-call score of the fitted dose curve at least 0.9, where 1 is the maximum); settings: HepG2 Attagene TRANS M32 internal marker reporter
Summary of the method: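 Read-out: fluorescent reporter cDNA fragments resolved by capillary electrophoresis after RT-PCR of total RNA. Transfected HepG2 cells were exposed to chemical for 24 h. Activity scored in the positive direction relative to DMSO.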

[14] = molecular target: Oxysterols receptor LXR-alpha (Homo sapiens) (UniProt Q13133); assay: ATG_LXRa_TRANS: Attagene TRANS-FACTORIAL HepG2 Assay for human Liver X Receptor alpha (LXRa) (AID 2282980; active = hit-call score of the fitted dose curve at least 0.9, where 1 is the maximum); settings: HepG2 Attagene TRANS reporter, LXRa transactivation
Summary of the method: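 Chemical-induced reporter mRNA measured by RT-PCR with fluorescent labelling and capillary electrophoresis after 24 h dosing of transiently transfected HepG2 cells expressing exogenous NR-Gal4 chimeras; increases scored against DMSO baseline.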

[15] = molecular target: Bile acid receptor (Homo sapiens) (UniProt Q96RI1); assay: ATG_FXR_TRANS: Attagene TRANS-FACTORIAL HepG2 Assay for Farnesoid X Receptor (FXR) (AID 2282979; active = hit-call score of the fitted dose curve at least 0.9, where 1 is the maximum;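 also: hits raise reporter mRNA above DMSO so AC50 marks FXR activation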); settings: HepG2 Attagene TRANS FXR-GAL4 reporter transcription
Summary of the method: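 Reporter transcripts from transfected HepG2 cells were measured 24 h after dosing, using RT-PCR with capillary electrophoresis of 6-FAM-labelled fragments. The read-out reflects activity of exogenous FXR-Gal4 chimera on GAL4-UAS units, with induction relative to DMSO.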

[16] = molecular target: Hepatocyte nuclear factor 4-alpha (Homo sapiens) (UniProt P41235); assay: ATG_HNF4a_TRANS: Attagene TRANS-FACTORIAL HepG2 Assay for human Hepatocyte Nuclear Factor 4 alpha (HNF4a) (AID 2282982; active = hit-call score of the fitted dose curve at least 0.9, where 1 is the maximum); settings: HepG2 HNF4a transactivation reporter, mRNA readout
Summary of the method: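 Transient MRTU transfection of HepG2, 24 h dosing. Readout: reporter mRNA via RT-PCR + capillary electrophoresis, fluorescence; activity fit upward relative to DMSO control.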

[17] = ATG_GAL4_TRANS: Attagene TRANS-FACTORIAL HepG2 Assay for GAL4 (Internal Marker) (AID 2282976; active = hit-call score of the fitted dose curve at least 0.9, where 1 is the maximum); settings: HepG2 Attagene TRANS GAL4 internal marker reporter
Summary of the method: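 In transfected human HepG2 liver cells dosed 24 h, GAL4 reporter mRNA serves as a baseline marker. Detection by RT-PCR with fluorescent capillary electrophoresis, activity fitted upward relative to DMSO.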

[18] = molecular target: Nuclear receptor subfamily 4 group A member 2 (Homo sapiens) (UniProt P43354); assay: ATG_NURR1_TRANS: Attagene TRANS-FACTORIAL HepG2 Assay for human Nuclear Receptor Related Protein 1 (NURR1) (AID 2282985; active = hit-call score of the fitted dose curve at least 0.9, where 1 is the maximum); settings: HepG2 Attagene TRANS reporter, mRNA readout
Summary of the method: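 Read-out: reporter mRNA induction by RT-PCR plus capillary electrophoresis with fluorescence detection, after 24 h dosing of transfected HepG2 cells. Exogenous NR-Gal4 chimera activity drives GAL4-UAS reporter; activity fitted upward versus DMSO.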

Measured: AC50

Chain of Oxysterols receptor LXR-beta (Homo sapiens) (P55055 whole entry, looked up, the tested form may be a part): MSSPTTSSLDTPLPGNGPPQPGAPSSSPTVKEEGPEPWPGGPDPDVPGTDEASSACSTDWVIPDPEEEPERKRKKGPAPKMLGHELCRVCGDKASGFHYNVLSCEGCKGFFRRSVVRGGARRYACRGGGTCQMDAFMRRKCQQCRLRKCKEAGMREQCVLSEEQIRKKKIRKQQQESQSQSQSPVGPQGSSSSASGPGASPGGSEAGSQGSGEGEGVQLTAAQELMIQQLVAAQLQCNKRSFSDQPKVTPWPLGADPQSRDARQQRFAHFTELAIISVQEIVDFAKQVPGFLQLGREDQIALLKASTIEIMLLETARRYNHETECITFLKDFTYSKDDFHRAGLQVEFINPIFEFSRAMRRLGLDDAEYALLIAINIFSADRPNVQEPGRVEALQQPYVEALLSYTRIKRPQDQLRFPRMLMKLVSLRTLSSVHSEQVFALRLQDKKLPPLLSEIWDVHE
Chain of Bile acid receptor (Homo sapiens) (Q96RI1 whole entry, looked up, the tested form may be a part): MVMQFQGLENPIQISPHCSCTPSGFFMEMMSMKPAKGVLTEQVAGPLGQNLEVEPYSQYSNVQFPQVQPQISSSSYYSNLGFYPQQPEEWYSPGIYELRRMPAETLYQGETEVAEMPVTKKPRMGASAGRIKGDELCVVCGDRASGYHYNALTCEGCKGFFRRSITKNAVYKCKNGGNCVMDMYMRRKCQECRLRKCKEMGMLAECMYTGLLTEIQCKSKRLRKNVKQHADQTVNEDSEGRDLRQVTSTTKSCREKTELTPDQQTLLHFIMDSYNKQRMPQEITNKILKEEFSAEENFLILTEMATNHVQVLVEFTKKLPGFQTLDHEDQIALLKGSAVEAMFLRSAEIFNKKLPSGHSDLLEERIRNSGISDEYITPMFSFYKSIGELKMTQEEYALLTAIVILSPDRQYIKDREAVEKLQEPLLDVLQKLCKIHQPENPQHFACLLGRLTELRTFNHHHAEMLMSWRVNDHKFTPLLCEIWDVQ
Chain of Estrogen-related receptor gamma (Homo sapiens) (P62508 whole entry, looked up, the tested form may be a part): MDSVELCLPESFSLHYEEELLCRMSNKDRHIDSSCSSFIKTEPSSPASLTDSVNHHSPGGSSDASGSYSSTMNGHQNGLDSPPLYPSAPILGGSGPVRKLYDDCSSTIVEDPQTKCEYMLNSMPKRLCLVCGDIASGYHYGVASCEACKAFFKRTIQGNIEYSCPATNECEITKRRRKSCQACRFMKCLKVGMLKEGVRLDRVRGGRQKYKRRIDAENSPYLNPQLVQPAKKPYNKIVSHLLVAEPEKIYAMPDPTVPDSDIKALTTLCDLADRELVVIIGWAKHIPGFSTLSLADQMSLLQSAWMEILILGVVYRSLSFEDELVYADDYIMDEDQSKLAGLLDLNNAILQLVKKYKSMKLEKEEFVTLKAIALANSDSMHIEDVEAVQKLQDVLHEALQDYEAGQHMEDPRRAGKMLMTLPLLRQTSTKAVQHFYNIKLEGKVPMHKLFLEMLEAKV
Chain of X-box-binding protein 1 (Homo sapiens) (P17861 whole entry, looked up): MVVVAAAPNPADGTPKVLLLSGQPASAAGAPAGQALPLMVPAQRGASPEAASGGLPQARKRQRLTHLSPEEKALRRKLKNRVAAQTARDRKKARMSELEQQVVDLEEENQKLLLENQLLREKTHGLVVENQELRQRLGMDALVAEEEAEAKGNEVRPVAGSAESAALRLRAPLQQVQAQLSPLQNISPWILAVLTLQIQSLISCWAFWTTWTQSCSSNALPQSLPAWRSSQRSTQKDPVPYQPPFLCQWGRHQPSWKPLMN
Chain of Nuclear respiratory factor 1 (Homo sapiens) (Q16656 whole entry, looked up): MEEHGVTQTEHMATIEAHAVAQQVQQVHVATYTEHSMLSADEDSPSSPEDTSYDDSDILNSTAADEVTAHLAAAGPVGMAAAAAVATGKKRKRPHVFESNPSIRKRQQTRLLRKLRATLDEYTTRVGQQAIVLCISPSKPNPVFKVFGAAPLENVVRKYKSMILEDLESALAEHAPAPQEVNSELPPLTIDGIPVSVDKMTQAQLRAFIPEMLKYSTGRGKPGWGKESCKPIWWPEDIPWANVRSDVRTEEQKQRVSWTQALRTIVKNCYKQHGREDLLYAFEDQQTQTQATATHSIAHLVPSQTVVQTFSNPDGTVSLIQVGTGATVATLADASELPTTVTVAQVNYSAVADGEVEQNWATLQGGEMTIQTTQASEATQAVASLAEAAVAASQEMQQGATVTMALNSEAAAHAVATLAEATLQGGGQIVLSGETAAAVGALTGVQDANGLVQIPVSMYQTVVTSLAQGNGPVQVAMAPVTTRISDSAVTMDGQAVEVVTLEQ
Chain of Transcriptional activator Myb (Homo sapiens) (P10242 whole entry, looked up): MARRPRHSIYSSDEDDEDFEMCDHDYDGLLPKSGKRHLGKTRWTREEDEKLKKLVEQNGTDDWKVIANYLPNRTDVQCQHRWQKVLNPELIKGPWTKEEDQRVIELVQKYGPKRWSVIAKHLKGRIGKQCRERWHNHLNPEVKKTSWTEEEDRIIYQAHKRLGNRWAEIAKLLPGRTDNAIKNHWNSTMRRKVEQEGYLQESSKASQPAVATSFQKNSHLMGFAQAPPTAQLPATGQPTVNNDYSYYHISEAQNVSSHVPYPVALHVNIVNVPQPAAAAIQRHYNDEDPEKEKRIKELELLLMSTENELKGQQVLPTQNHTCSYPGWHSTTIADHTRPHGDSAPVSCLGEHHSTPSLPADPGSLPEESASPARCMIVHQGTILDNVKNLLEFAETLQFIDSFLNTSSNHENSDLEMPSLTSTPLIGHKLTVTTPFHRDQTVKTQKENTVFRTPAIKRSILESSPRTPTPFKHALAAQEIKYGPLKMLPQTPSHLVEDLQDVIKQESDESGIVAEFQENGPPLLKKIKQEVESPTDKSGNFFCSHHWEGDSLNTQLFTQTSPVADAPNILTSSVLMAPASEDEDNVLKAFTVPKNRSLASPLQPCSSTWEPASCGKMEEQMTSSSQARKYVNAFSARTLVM
Chain of Hepatocyte nuclear factor 4-alpha (Homo sapiens) (P41235 whole entry, looked up): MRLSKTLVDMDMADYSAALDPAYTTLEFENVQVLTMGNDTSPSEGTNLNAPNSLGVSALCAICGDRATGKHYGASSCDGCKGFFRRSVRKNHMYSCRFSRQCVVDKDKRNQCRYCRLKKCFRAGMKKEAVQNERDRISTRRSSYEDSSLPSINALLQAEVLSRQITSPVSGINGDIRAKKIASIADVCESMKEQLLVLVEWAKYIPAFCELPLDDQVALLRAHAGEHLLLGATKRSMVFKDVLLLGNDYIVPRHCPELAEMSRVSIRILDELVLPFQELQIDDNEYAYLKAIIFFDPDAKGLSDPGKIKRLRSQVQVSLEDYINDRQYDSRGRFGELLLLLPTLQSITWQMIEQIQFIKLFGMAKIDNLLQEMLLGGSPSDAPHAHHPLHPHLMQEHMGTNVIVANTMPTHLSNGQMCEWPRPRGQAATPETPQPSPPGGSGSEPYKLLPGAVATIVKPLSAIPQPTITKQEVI
Chain of Glucocorticoid receptor (Homo sapiens) (P04150 whole entry, looked up, the tested form may be a part): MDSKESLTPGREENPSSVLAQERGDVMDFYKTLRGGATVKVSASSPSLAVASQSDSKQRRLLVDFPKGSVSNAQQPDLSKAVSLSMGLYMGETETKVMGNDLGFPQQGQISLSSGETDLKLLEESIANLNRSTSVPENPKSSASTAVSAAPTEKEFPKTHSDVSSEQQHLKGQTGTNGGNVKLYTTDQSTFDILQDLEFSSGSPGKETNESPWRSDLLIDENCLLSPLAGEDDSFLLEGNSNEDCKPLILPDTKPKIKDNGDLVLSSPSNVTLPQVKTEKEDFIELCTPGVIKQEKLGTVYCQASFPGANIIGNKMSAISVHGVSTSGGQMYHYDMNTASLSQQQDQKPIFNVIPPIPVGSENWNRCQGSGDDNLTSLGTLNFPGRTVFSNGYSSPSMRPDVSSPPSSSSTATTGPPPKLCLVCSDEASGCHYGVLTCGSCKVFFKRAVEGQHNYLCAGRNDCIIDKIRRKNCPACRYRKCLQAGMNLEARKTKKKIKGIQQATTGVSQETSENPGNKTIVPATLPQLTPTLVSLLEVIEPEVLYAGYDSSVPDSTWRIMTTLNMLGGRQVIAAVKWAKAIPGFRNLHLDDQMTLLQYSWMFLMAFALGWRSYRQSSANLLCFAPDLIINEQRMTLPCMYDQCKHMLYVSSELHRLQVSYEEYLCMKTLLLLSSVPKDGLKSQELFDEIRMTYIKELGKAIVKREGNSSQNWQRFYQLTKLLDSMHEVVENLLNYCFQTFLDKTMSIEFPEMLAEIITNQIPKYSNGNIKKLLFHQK
Chain of Oxysterols receptor LXR-alpha (Homo sapiens) (Q13133 whole entry, looked up, the tested form may be a part): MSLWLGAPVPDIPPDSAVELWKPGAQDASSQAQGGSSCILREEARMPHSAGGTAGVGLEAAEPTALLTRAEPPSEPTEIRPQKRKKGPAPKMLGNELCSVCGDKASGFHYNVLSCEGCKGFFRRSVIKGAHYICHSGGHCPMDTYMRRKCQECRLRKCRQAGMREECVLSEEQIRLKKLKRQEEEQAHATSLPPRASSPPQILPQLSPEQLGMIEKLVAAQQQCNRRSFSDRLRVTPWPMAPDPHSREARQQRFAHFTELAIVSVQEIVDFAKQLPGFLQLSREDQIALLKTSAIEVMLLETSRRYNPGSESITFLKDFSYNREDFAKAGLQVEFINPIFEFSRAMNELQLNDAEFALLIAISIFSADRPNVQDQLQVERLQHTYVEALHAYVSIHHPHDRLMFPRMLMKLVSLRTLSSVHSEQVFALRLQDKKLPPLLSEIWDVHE
Chain of Nuclear receptor subfamily 1 group I member 3 (Homo sapiens) (Q14994 whole entry, looked up, the tested form may be a part): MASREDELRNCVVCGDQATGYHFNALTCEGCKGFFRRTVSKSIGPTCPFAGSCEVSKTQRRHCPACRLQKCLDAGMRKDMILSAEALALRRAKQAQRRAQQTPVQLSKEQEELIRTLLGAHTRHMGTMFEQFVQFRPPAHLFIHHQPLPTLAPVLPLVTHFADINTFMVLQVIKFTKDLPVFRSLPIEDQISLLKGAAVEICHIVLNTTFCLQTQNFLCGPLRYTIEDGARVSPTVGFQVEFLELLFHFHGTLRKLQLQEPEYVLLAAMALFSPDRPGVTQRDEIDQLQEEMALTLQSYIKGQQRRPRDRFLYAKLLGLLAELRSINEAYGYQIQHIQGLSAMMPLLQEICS

CCC(C)S (centres undefined)
inactive: [1] | [2] | [3] | [4] | [5] | [6] | [7] | [8] | [9] | [10]

Cc1ccc(OC(=O)c2ccccc2O)cc1
not listed: [7] | [8] | [14] | [15] | [16] | [17] | [18]
inactive: all other assays above

CCCCCCOC(=O)CCC
not listed: [7] | [11] | [13] | [15] | [16] | [17] | [18]
inactive: all other assays above

CCOC(=O)COC(=O)c1cc(Oc2ccc(C(F)(F)F)cc2Cl)ccc1[N+](=O)[O-]
active: [2] 144 µM | [3] 33.5 µM
not listed: [7] | [8] | [11] | [12] | [17] | [18]
inactive: all other assays above

CC1(C)CCC[C@]2(C)[C@H]3CCO[C@]3(C)CC[C@@H]12
inactive: [1] | [2] | [3] | [4] | [5] | [17] | [14] | [12] | [13] | [9]

CN(C)C(=S)SC(=S)N(C)C
not listed: [7] | [8] | [11] | [12] | [14] | [17]
inactive: all other assays above

CCCCCCC(CO)CCCC (centres undefined)
not listed: [8] | [11] | [12] | [15] | [17]
inactive: all other assays above

COC(=O)c1ccc(OC)cc1
not listed: [7] | [17] | [18]
inactive: all other assays above

O=C(c1ccccc1)C(O)c1ccccc1 (centres undefined)
not listed: [8] | [11] | [12] | [13] | [15] | [16] | [17]
inactive: all other assays above

CCCCC(CC)COC(C)=O (centres undefined)
inactive: [1] | [2] | [3] | [4] | [5] | [6] | [17] | [16] | [9] | [10]

CC(C)C(OC(=O)c1ccccc1)C(C)(C)COC(=O)c1ccccc1 (centres undefined)
inactive: [1] | [2] | [4] | [5] | [6] | [9] | [10]
active: [3] 1.52 µM | [15] 20 µM

CCOc1ccc(N=Nc2ccc(C=Cc3ccc(N=Nc4ccc(OCC)cc4)cc3S(=O)(=O)O)c(S(=O)(=O)O)c2)cc1
not listed: [7] | [8] | [11] | [15] | [17] | [18]
inactive: all other assays above

ClC(c1ccccc1)(c1ccccc1)c1ccccc1
active: [3] 5.98 µM
not listed: [6] | [7] | [8] | [11] | [13] | [14] | [16]
inactive: all other assays above

C#CC(C)(O)CC(C)C (centres undefined)
not listed: [7] | [11] | [12] | [13] | [15] | [17] | [18]
inactive: all other assays above

C=C[Si]1(C)O[Si](C)(C=C)O[Si](C)(C=C)O[Si](C)(C=C)O1 (centres undefined)
inactive: [1] | [2] | [3] | [4] | [5] | [6] | [9] | [10]

COc1ccc(N=Nc2cc(C)c(N=Nc3ccc(S(=O)(=O)O)cc3)cc2OC)cc1
active: [2] 172 µM | [10] 71.8 µM
inactive: [1] | [3] | [4] | [5] | [6] | [16] | [13] | [9]

N[C@@H](Cc1cc(I)c(Oc2cc(I)c(O)c(I)c2)c(I)c1)C(=O)O
active: [3] 18.8 µM
not listed: [11] | [14] | [15] | [17]
inactive: all other assays above

O=C(O)COCC(=O)O
not listed: [6] | [7] | [10] | [11] | [13] | [18]
inactive: all other assays above

CCCCCCCC/C=C\CCCCCCCC(=O)OCC
not listed: [8] | [12] | [13] | [14] | [15] | [16] | [17]
inactive: all other assays above

CCOc1ccc(NC(=O)CC(C)=O)cc1
not listed: [7] | [10] | [14] | [15] | [17] | [18]
inactive: all other assays above

O=[N+]([O-])c1ccc(O)cc1C(F)(F)F
active: [1] 26.8 µM | [5] 31 µM | [10] 25.2 µM
not listed: [17]
inactive: all other assays above

CCCCN(CCCC)C(=O)N(CCCC)CCCC
inactive: [4] | [5] | [17] | [7] | [12] | [13] | [9]
active: [1] 50.2 µM | [2] 59.6 µM | [3] 7.92 µM | [15] 15.6 µM | [18] 42.9 µM
